Source: PubChem
This is a sample that favours compounds with a hit; in the whole collection about 6.9% have one here.
HP1b binding inh: HTS for Inhibitors of HP1-beta Chromodomain Interactions with Methylated Histone Tails. Potency, µM (series often up to 114 µM), for the others: at the top dose activity change, negative = inhibition, actives largely listed as inhibitors. AID 540317, 2011. 390,000 compounds, 0.56% hits. AlphaScreen HP1-beta / biotin-H3K9me3 peptide binding; also: nearly all actives have a fitted effect of over 70% in size
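Compound inhibition of the preformed complex between 50 nM HP1-beta and 50 nM biotinylated H3K9me3 peptide was read by AlphaScreen. Buffer was PBS pH 7.4 with 0.01% Tween-20. Incubations ran 30 min at room temperature, with 10 ug/mL donor/acceptor beads.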
PLK1 PBD block: qHTS for Inhibitors of PLK1-PDB (polo-like kinase 1 - polo-box domain): Primary Screen; Plk1 PBD binding of FITC phosphopeptide, fluorescence polarization; Potency, µM, without a hit: max response, negative = inhibition, hits mostly inhibitors; Serine/threonine-protein kinase PLK1 (Homo sapiens), P53350; AID 720504, 2013; 360,000 compounds, 2.8% hits; also: series mostly up to about 57 µM; % is scaled to controls: 0 for no effect and ±100 for the full control effect; nearly all actives have a fitted effect of over 65% in size
BAZ2B block: qHTS Assay for Inhibitors of BAZ2B; AlphaScreen BAZ2B-H3K14Ac peptide displacement; Potency, µM (top dose mostly 114 µM), for the others: top-dose activity change, negative = inhibition, hits mostly inhibitors; 360,000 compounds, 4.4% hits; AID 504333, 2011; also: % is scaled to controls: 0 for no effect and ±100 for the full control effect; nearly all actives have a fitted effect of over 60% in size
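Complex of BAZ2B and biotin-H3K14Ac (50 nM apiece) forms over 30 min at RT, then faces library compounds up to 110 uM for another 30 min; AlphaScreen beads added, 20 min dark incubation, luminescence read.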
JMJD2A Tudor: qHTS Assay for Inhibitors of JMJD2A-Tudor Domain | Lysine-specific demethylase 4A (Homo sapiens), O75164 | Potency, µM (top dose mostly 114 µM), without a hit: at the highest dose activity change, negative = inhibition, most hits filed as inhibitors | 390,000 compounds, 4.4% hits | AID 504339, 2011 | AlphaScreen JMJD2A-Tudor / H3K4me3 peptide binding; also: % is scaled to controls: 0 for no effect and ±100 for the full control effect; nearly all actives have a fitted effect of over 50% in size
L3MBTL1 block: qHTS Assay for the Inhibitors of L3MBTL1. Lethal(3)malignant brain tumor-like protein 1 (Homo sapiens), Q9Y468. AlphaScreen L3MBTL1–H3K9me1 peptide binding. 230,000 compounds, 0.66% hits. Potency, µM (doses to about 57.1 µM), inactives show at the top dose activity, negative = inhibition, hits mostly inhibitors. AID 485360, 2010; also: % is scaled to controls: 0 for no effect and ±100 for the full control effect; nearly all actives have a fitted effect of over 60% in size
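L3MBTL1 (50 nM) pre-complexed 30 min with biotinylated H3(1-15)K9me1 peptide (75 nM), then compounds added for 30 min at room temperature; AlphaScreen streptavidin donor/nickel chelate acceptor beads (10 ug/mL final) read after 30 min dark incubation.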
VDR inhibitor: Inhibitors of the vitamin D receptor (VDR): qHTS; Vitamin D3 receptor (Homo sapiens), P11473; VDR-SRC2-3 peptide fluorescence polarization, 2 h; 400,000 compounds, 0.93% hits; Potency, µM, for the others: max response, negative = inhibition, actives largely listed as inhibitors; also: % is scaled to controls: 0 for no effect and ±100 for the full control effect
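After 23 nl compound addition and a short centrifugation, plates sat for 2 hours at ambient temperature; polarization of fluorescence then indicated loss of VDR binding to peptide SRC2-3.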
Numbers without * were called inactive; ? = inconclusive; . = no result given; ! = not confirmed by another sample; [ ] = remark or other dose. Calls follow the shape of the dose curve; as a rule, active = well fitted curve in the direction sought with a large enough effect; inconclusive = small, poorly fitted or top-dose-only effect, or another doubt; inactive = no such curve, though single readings can be large; an effect the other way counts as inactive or inconclusive. Potency is read from the fitted curve at half-maximal effect.

SMILES	HP1b binding inh	PLK1 PBD block	BAZ2B block	JMJD2A Tudor	L3MBTL1 block	VDR inhibitor
COCCC(=O)N1CCC(Oc2ccc(C(=O)N(C)Cc3cc(C)no3)cc2)CC1	41%	-2%	9%	-6%	.	-3%
CCOc1ccccc1Nc1sc(C(=O)c2ccc(Cl)cc2)c(N)c1C#N	32%	.	-14%	-12%	.	10%
O=[N+]([O-])c1ccc2c(c1)nnn2-c1ccccc1	27%	-13%	?	-14%	-4%	-10%
CCN1/C(=C2\C(=O)N(C)C(=S)N2c2ccccc2)C=Cc2ccccc21	?	-20%	40µM*	-29%	.	9%
CCN(Cc1ccccc1)Cc1c(O)ccc2c(=O)c(-c3ccccc3Cl)c(C(F)(F)F)oc12	3%	.	2%	0%	.	24%
COC(=O)C(c1ccccc1Cl)N1CCc2sccc2C1 (stereo not drawn)	.	.	.	.	.	-14%
Cc1ccc([N+](=O)[O-])cc1N=C(c1cccc([N+](=O)[O-])c1)N1CCOCC1	-11%	-14%	-9%	-17%[11.4 µM]	-3%	-14%
CN(C/C=C/c1ccccc1)C1CCCCC1	72%	-1%	-18%	-13%	5%	-11%
Cc1cccc(N=C2NC(=O)/C(=C/c3cccnc3)S2)c1C	6%	-26%	-18%	-26%	-9%	5%
COCCN(C/C=C/c1ccccc1)C/C=C/c1ccccc1	?	-4%	?	1µM*	-5%	-13%
Cc1ccc(CNC(=O)C2CCCN(S(=O)(=O)c3ccc4c(c3)oc(=O)n4C)C2)cc1 (stereo not drawn)	61%	.	-3%	-6%	.	1%
CCC(=O)OC1(C)C(=O)C=C2C=C(c3ccsc3)OC=C2C1=O (stereo not drawn)	?	27µM*	50µM*	28µM*	.	?
O=C1C=C(NCc2ccccc2)c2ccccc2C1=O	5%	?	-31%	-33%	22µM*	2µM*
O=c1c(-c2cccc(F)c2)nc2cncnc2n1-c1ccccc1	.	.	.	.	.	-1%
Cc1ccc(-c2noc(C3CC(=O)N(c4ccc5c(c4)OCCO5)C3)n2)cc1 (stereo not drawn)	70%	.	-13%	-22%	.	12%
COc1ccc2nc(N/C(N)=N/S(C)(=O)=O)nc(C)c2c1	16%	-17%	1%	-4%[11.4 µM]	7%	-3%
COc1ccc(OCCCCN(C)Cc2ccccc2)cc1	?	1%	71µM*	20µM*	-9%	1%
O=C(Cn1cc(C(F)(F)F)ccc1=O)N/N=C/c1ccc(F)cc1	41%	-1%	0%	-2%	.	11%
O=C(Cc1cccs1)N(c1ccc(Br)cc1)C1C=CS(=O)(=O)C1 (stereo not drawn)	-5%	?	-16%	20µM*	6%	-15%
CCC(C)(O)c1[nH]c2ccc(C(=O)OC)cc2c1C (stereo not drawn)	39%	-3%	2%	-21%	2%	-3%
COc1ccccc1NC(=O)COC(=O)C1=NN(c2ccccc2)C(=O)CC1	6%	7%	.	1%	7%	6%
CCN(CC)CCN(CC(=O)N(C1CCCCC1)C1CCCCC1)C(=O)c1ccco1	?	-8%	50µM*	1.6µM*	.	-6%
Cc1sc2nc[nH]c(=S)c2c1-c1ccccc1	-15%	?	-27%	?	7%	89µM*
COc1ccccc1N1CCN(S(=O)(=O)/C=C/c2ccccc2)CC1	30%	-1%	19%	3%	.	-6%
CCOc1ccccc1C1CC(=O)NC2=C1C(=O)CC(C)(C)C2 (stereo not drawn)	-7%	27µM*	3%	-22%[11.4 µM]	0%	-2%
SMILES	HP1b binding inh	PLK1 PBD block	BAZ2B block	JMJD2A Tudor	L3MBTL1 block	VDR inhibitor
O=[N+]([O-])CC(c1ccccc1)c1c[nH]c2ccccc12 (stereo not drawn)	23%	-7%	.	-29%	.	1%
COc1ccc(CCNCc2ccccc2N2CCCC2)cc1	-5%	-21%	56µM*	20µM*	.	12%
O=C(CSc1nnc(-c2ccco2)o1)NC(=O)Cc1ccccc1	16%	-16%	79µM*	-17%	.	15%
CC(=O)c1cccc(OCC(=O)N(C)CC(=O)Nc2ccc(F)cc2)c1	-1%	30µM*	3%	-8%[11.4 µM]	.	-26%
Cc1ccc(-c2cc(C(=O)Nc3ccc(S(=O)(=O)Nc4ncccn4)cc3)[nH]n2)c(O)c1C	44%	-28%	-17%	-14%	.	16%
Cc1nc(CNS(=O)(=O)c2cccc(F)c2)cs1	26%	-7%	-35%	-21%	-2%	-3%
COc1ccccc1CN1CCN(S(=O)(=O)c2ccccc2)CC1	?	-3%	32µM*	40µM*	.	-13%
O=C(CCC(=O)N1CCOc2ccc(Cl)cc21)NCCCN1CCN(c2ccccc2F)CC1	21%	2%	?	-19%	3%	4%
Cc1ccc2c(c1)c1ccc3c(c1n2C)C(=O)C=CC3=O	3.2µM*	19µM*	10µM*	6.3µM*	.	50µM*
O=C1C(Cl)=C(Nc2cccc(O)c2)C(=O)N1Cc1ccccc1	?	27µM*	?	45µM*	-6%	3%
Cc1cc(C)cc(NC(=O)Nc2ccc3nc(N4CCN(C)CC4)cc(C)c3c2)c1	24%	.	0%[57.1 µM]	-4%	.	13%
COc1ccc(C2c3[nH]c4ccccc4c3CCN2C(=O)c2cn3ccccc3n2)c(F)c1 (stereo not drawn)	-5%	-13%	22µM*	?	-27%	20%
COc1cccc(/C=N/NC(=O)c2cc(-c3cccn3C)n[nH]2)c1	?	-26%	?	-34%	-26%	-6%
COc1cc(Br)cc(CN2CCN(C/C=C/c3ccccc3)CC2)c1O	8%	3%	40µM*	?	-16%	-12%
Oc1ccc(NC(=S)Nc2ccccc2)cc1	19%	-4%	-17%	-10%	3%	-8%
O=C(NCCOC(=O)C1COc2ccccc2O1)c1cccnc1 (stereo not drawn)	23%	-12%	?	40µM*	9%	-1%
